PubChem BioAssay
The source made the active and inactive calls.

Columns and labels:
[1] = small molecules captured by biotinylated probe aFSTL3 – biochemical, small-molecule microarray, fluorescence 635/667, stem cell growth factor project, primary screen (AID 1064); conditions: higher = more signal;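 note: measures binding of the biotinylated anti-FSTL3 antibody to printed compounds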
[2] = binders from COS7 lysate, DM2A8 probe, primary screen, torsin A project, cell lysate, small-molecule microarray, fluorescence 635/667 (AID 1065); conditions: higher = more signal, COS7 lysate expressing mutant human TOR1A
[3] = small molecules captured by biotinylated probe aFGF2 – biochemical, small-molecule microarray, fluorescence 635/667, stem cell growth factor project, primary screen (AID 1067); conditions: higher = more signal;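 note: measures binding of biotinylated aFGF2 protein to printed compounds on slides; z-score merges feature fluorescence and signal-to-noise across triplicate slides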
[4] = small molecules captured by biotinylated probe aFGF10 – biochemical, small-molecule microarray, fluorescence 635/667, stem cell growth factor project, primary screen (AID 1071); conditions: higher = more signal;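 note: score merges 667 nm spot intensity and signal to noise from triplicate slides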
[5] = molecular target: Neurogenic locus notch homolog protein 2 (Homo sapiens) (UniProt Q04721); assay: small molecules binding Notch2 protein – biochemical, small-molecule microarray, 635 nm fluorescence, stem cell growth factors, primary screen (AID 1073); conditions: higher = more signal
[6] = molecular target: Pro-neuregulin-1, membrane-bound isoform (Homo sapiens) (UniProt Q02297); assay: small molecules binding neuregulin-1 protein – biochemical, small-molecule microarray, fluorescence 635/667, psychiatric disease protein project, primary screen (AID 1075); conditions: NRG1 binding, 635 nm fluorescence, higher = more signal;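 note: score combines 667 nm spot fluorescence with signal to noise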
Chain of Pro-neuregulin-1, membrane-bound isoform (Homo sapiens) (Q02297 whole entry, looked up, the tested form may be a part, canonical isoform): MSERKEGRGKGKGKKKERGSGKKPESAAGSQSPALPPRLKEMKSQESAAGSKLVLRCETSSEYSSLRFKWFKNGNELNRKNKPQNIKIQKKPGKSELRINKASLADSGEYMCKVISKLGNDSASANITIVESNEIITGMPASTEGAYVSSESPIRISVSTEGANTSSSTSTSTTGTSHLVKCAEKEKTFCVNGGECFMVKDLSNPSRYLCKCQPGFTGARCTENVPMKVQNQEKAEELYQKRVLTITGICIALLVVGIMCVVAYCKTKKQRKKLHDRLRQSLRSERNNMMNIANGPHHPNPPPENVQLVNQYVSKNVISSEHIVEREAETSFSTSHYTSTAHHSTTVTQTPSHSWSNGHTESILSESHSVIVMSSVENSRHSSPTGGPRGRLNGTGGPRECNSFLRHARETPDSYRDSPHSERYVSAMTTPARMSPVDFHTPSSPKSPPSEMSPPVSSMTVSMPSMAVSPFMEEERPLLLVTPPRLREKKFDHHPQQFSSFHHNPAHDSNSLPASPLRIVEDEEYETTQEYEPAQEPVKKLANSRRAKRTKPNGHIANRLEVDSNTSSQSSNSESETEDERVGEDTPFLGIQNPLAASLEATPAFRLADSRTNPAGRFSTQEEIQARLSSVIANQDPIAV

[7] = tested on: Neuregulin-1 EGF-like domain; assay: small molecules binding NRG1 EGF domain – biochemical, small-molecule microarray, 635 nm fluorescence, primary screen (AID 1081); conditions: higher = more signal;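 note: binding of the protein to compounds printed on small-molecule microarray slides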
[8] = FRG1 expression reporter modulators in myotubes – cell-based, C2C12 myotubes, firefly/Renilla luciferase, luminescence, FRG1 inhibition for FSHD, primary screen (AID 1084); conditions: FRG1 promoter luciferase, higher = more signal, called active from +8 up or from −8 down
[9] = small molecules captured by biotinylated probe aFST – biochemical, small-molecule microarray, fluorescence 635/667, stem cell growth factor project, primary screen (AID 1086); conditions: higher = more signal;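 note: score merges 667 nm fluorescence with signal-to-noise of each printed compound spot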
[10] = binders of probe aHhip on microarray, primary screen, stem cell growth factor project, biochemical, small-molecule microarray, fluorescence 635/667 (AID 1087); conditions: higher = more signal;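 note: score merges spot fluorescence at 667nm with spot signal to noise ratio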
[11] = tested on: PRMT1 (protein arginine N-methyltransferase 1); assay: small molecules binding arginine methyltransferase PRMT1 – biochemical, small-molecule microarray, 635 nm fluorescence, primary screen (AID 1088); conditions: higher = more signal;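 note: binding of Prmt1 protein to compounds spotted on small-molecule microarray slides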
[12] = growth effects on S. cerevisiae YJM789 – YJM789 clinical isolate, OD600, 24 h, basal, primary screen (AID 1089); conditions: higher = more signal, called active from +8 up or from −8 down;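 note: growth of clinical yeast isolate S. cerevisiae YJM 789 seeded 1000 cells per well; test concentration not given here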
[13] = S. pombe growth modifiers, basal conditions – strain 972, OD600, 24 h, no modulator, primary screen (AID 1090);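 note: basal condition with compound alone and no growth modifier present; test concentration not given here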; conditions: S. pombe 972 growth, higher = more signal, called active from +8 up or from −8 down
[14] = budding yeast growth modifiers under rapamycin – strain BY4716, OD600, 96 h, primary screen (AID 1091); note: test concentration not given here; conditions: S. cerevisiae BY4716 + rapamycin, higher = more signal, called active from +8 up or from −8 down
[15] = molecular target: Torsin-1A-interacting protein 2 (Homo sapiens) (UniProt Q8NFQ8); assay: small molecules binding lysate-expressed LULL1 – cell lysate, human LULL1 lysate, 635/667 nm fluorescence, primary screen (AID 1092); conditions: small-molecule microarray, hLULL1 lysate binding, 635 nm fluorescence; higher = more signal;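 note: probe is lysate of COS7 cells overexpressing human LULL1; score merges per-feature 667 nm fluorescence with signal-to-noise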
Chain of Torsin-1A-interacting protein 2 (Homo sapiens) (Q8NFQ8 whole entry, looked up): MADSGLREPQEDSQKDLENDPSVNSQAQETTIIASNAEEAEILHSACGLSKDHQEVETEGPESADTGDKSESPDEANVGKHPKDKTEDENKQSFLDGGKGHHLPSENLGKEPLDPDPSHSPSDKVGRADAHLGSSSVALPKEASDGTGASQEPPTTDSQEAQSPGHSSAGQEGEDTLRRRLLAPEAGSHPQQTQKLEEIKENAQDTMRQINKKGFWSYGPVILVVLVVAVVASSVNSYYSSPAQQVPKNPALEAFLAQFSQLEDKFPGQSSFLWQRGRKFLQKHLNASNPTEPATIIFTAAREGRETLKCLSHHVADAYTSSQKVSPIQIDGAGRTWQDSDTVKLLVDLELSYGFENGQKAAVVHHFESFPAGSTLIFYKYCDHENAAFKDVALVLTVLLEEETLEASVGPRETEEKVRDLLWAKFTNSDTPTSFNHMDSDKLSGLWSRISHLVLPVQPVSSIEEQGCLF

[16] = optical density change of DRC41 E. coli – strain DRC41, OD650, 24 h, E. coli filamentation project, primary screen (AID 1093);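 note: MC1000 strain lacking acrAB efflux and sulA so SOS filamentation is blocked; test concentration not given here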; conditions: E. coli DRC41 growth, higher = more signal, called active from +8 up or from −8 down
[17] = probe aLefty2 binding to arrayed compounds – biochemical, biotinylated probe, 635/667 nm fluorescence, primary screen (AID 1094); conditions: small-molecule microarray, higher = more signal;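 note: score merges spot fluorescence near 667 nm with spot signal-to-noise ratio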
[18] = tested on: Noggin (protein binding on small-molecule microarray); assay: small molecules binding Noggin protein – biochemical, 635/667 nm fluorescence, primary screen (AID 1095); conditions: 635 nm fluorescence, higher = more signal;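 note: score merges 667 nm feature fluorescence with signal to noise over triplicate slides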
[19] = molecular target: Neurogenic locus notch homolog protein 3 (Homo sapiens) (UniProt Q9UM47); assay: small molecules binding NOTCH3 protein – biochemical, 635/667 nm fluorescence, primary screen (AID 1096); conditions: small-molecule microarray, 635 nm fluorescence, higher = more signal
Chain of Neurogenic locus notch homolog protein 3 (Homo sapiens) (Q9UM47 whole entry, looked up): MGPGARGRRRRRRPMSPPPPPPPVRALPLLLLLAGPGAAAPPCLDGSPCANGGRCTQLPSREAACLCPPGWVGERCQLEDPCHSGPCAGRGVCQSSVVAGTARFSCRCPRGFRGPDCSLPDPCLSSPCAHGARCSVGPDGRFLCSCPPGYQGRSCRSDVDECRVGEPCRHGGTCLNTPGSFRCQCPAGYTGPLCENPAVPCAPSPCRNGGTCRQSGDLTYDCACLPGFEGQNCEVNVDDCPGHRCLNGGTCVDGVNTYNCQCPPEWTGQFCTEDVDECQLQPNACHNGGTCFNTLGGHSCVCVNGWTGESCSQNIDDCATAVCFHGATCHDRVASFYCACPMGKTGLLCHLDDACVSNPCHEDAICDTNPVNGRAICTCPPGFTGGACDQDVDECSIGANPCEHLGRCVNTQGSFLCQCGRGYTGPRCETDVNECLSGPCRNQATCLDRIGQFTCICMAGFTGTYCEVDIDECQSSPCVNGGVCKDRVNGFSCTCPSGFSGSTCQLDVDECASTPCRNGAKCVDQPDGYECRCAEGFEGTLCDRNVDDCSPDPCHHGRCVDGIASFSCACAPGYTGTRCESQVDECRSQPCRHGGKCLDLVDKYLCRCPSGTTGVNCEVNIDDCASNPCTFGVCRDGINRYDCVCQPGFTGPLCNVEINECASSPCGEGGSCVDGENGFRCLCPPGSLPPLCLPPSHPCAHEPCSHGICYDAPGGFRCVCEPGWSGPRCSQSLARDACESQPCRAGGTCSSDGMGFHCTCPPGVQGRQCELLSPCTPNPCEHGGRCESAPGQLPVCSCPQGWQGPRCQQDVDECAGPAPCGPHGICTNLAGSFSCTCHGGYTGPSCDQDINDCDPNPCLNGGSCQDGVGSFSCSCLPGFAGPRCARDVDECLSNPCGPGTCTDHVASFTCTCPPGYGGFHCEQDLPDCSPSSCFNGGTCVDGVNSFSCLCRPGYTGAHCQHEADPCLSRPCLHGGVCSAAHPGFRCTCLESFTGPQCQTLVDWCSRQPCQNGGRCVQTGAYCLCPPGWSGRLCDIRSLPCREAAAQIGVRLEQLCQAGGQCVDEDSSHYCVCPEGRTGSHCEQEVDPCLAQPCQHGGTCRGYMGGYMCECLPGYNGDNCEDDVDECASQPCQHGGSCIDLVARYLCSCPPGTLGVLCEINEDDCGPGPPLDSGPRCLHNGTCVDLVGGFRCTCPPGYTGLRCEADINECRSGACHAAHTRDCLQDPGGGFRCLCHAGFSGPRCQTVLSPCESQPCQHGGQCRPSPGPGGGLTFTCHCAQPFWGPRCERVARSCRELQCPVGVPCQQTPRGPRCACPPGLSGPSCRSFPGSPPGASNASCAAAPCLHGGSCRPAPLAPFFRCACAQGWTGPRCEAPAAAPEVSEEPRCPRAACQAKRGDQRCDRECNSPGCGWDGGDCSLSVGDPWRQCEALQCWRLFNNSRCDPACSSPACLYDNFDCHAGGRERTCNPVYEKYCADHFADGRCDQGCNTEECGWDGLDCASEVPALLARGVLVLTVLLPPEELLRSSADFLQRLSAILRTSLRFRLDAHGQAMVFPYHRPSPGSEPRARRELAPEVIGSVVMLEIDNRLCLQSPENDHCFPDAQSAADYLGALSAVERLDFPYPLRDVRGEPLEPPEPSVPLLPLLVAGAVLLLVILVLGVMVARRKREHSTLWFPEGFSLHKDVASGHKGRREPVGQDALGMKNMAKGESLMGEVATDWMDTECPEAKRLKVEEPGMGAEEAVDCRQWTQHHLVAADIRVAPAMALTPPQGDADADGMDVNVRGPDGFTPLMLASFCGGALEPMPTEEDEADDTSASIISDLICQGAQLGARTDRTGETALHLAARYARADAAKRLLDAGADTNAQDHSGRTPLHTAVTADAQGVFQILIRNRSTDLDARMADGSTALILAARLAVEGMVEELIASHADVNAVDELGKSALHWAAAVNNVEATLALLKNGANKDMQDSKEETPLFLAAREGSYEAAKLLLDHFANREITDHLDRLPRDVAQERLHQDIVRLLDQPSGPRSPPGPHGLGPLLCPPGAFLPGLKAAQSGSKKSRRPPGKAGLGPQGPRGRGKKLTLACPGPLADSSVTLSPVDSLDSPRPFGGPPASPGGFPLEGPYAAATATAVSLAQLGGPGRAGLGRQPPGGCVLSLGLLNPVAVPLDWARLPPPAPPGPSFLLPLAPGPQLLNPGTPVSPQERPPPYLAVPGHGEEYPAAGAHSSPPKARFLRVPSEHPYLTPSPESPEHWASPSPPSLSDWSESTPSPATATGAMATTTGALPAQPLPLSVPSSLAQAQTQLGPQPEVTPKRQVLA

[20] = probe aEGFR binding to arrayed compounds – biochemical, biotinylated probe, 635/667 nm fluorescence, primary screen (AID 1097); conditions: small-molecule microarray, higher = more signal;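 note: probe is a biotinylated anti-EGFR antibody binding compounds printed on slides; score combines fluorescence near 667 nm and signal to noise of each spot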

SMILES | composite z-score [1] | composite z-score [2] | composite z-score [3] | composite z-score [4] | composite z-score [5] | composite z-score [6] | composite z-score [7] | z-score [8] | composite z-score [9] | composite z-score [10] | composite z-score [11] | z-score [12] | z-score [13] | z-score [14] | composite z-score [15] | z-score [16] | composite z-score [17] | composite z-score [18] | composite z-score [19] | composite z-score [20]
CC(C)N1C(=O)c2ccccc2[C@](C)(C(=O)NC2CC2)[C@@H]1c1ccc(CO)cc1 | -0.181 | 0.007 | -0.129 | -0.0282 | 0.38 | 0.602 | 1.21 | -0.0117 (inactive) | 0.048 | 0.0246 | 1.49 | -0.0975 (inactive) | 0.193 (inactive) | -0.699 (inactive) | 2.66 | 0.738 (inactive) | -0.14 | 0.614 | 0.764 | -0.081
CCCNC(=O)[C@@]1(C)c2ccccc2C(=O)N(C(C)C)[C@H]1c1ccc(CO)cc1 | 1.01 | -0.214 | -0.0704 | -0.425 | -0.963 | 0.447 | 1.3 | -0.51 (inactive) | -0.35 | -0.226 | -0.535 | -0.141 (inactive) | -0.712 (inactive) | -0.397 (inactive) | 2.75 | -1.2 (inactive) | 0.0692 | -0.827 | -1.05 | -0.174
COCC1=C([C@H](O)CCc2ccccc2)[C@H](CO)[C@@H]2C(=O)N(Cc3ccccc3)C(=O)[C@@H]2C1 | -0.286 | -0.133 | -0.101 | 0.085 | 0.258 | -0.295 | -0.112 | -0.4 (inactive) | -0.0829 | -0.249 | -0.197 | 0.226 (inactive) | -0.819 (inactive) | -0.177 (inactive) | -0.0602 | 1.38 (inactive) | -0.235 | 0.49 | 0.248 | -0.0794
COc1ccc([Si](C)(C)[C@@H]2[C@@H](CC(=O)N3Cc4ccccc4C[C@H]3CO)O[C@]3(C(=O)N(Cc4cccc(N5C(=O)COc6ccccc65)c4)c4ccccc43)[C@H]2C)cc1 | -0.562 | 0.608 | -0.1 | 0.41 | 0.244 | 1.57 | 0.725 | -2.29 (inactive) | 0.0559 | -0.451 | 1.49 | -1.38 (inactive) | 0.553 (inactive) | 3.67 (inactive) | 1.25 | 2.33 (inactive) | -0.15 | 0.812 | 1.14 | -0.0981
[N-]=[N+]=NCc1ccccc1C[C@@]1(C(=O)NCc2ccccc2)N=C(c2ccc(OCCCO)cc2)O[C@@H]1c1ccccc1CN=[N+]=[N-] | 0.705 | 0.425 | 0.107 | 0.809 | 0.933 | 0.926 | 1.05 | -1.95 (inactive) | 0.803 | 0.553 | 1.57 | -1.34 (inactive) | 0.0392 (inactive) | 36 (active) | 3.25 | 1.16 (inactive) | 0.395 | 0.234 | 0.756 | 0.0157
O=C1C2C=CC(C(O)c3ccc(-c4ccccc4)s3)N(Nc3ccccc3F)C2C(=O)N1c1ccccc1 (stereo not given) | 0.623 | 0.0116 | 0.0352 | 0.243 | 1.58 | 1.65 | 1.28 | 1.72 (inactive) | 0.955 | -0.0296 | 1.33 | 0.264 (inactive) | 0.167 (inactive) | 1.58 (inactive) | 2.85 | -1.82 (inactive) | 0.207 | -0.243 | 1.02 | 0.232
COCCOC(=O)N1C(=O)[C@@]2(c3cc(C#Cc4ccc(OC)cc4)ccc31)[C@H](C(N)=O)[C@H]1C(=O)O[C@H](c3ccccc3)[C@H](c3ccccc3)N1[C@@H]2c1ccc(O)cc1 | -0.39 | -0.343 | -0.167 | -0.206 | -1.64 | -0.55 | -0.297 | 0.961 (inactive) | -1.05 | -0.376 | -1.57 | -0.613 (inactive) | -0.0532 (inactive) | 0.333 (inactive) | -0.839 | 1.84 (inactive) | -0.264 | -2.13 | -1.35 | -0.627
O=[N+]([O-])c1ccc(C[n+]2ccc(CCCO)cc2)o1 | 0.138 | 0.218 | 0.0609 | 0.758 | 1.53 | 0.856 | 1.29 | 0.472 (inactive) | 0.181 | 0.251 | 0.464 | 0.593 (inactive) | -12.9 (active) | -0.302 (inactive) | 2.46 | -2.76 (inactive) | 0.24 | 1.73 | 1.07 | 0.296
CN(C)CCCC[C@@H]1NC(=O)[C@@H]2C[C@H](C(=O)NCCCCCN)[C@H](c3ccc(O)cc3)N2C1=O | 0.591 | 0.137 | -0.043 | -0.285 | 0.235 | 2.23 | 0.293 | -0.926 (inactive) | 0.0993 | -0.0324 | 0.255 | 0.212 (inactive) | -0.977 (inactive) | 0.213 (inactive) | 2.6 | 0.0706 (inactive) | -0.0862 | -0.668 | -0.0504 | -0.075
